# Assay results: ChEMBL document CHEMBL3988442, “University of Dundee, Small-Polar-MMV Screening Library” (2021)
# In all, about 48,000 compounds went through this assay and about 13,000 (27%) showed an effect of 50% or more. The list shows a part of the results.
# Tested on: Wolbachia pipientis
# Assay: Anti-Wolbachia Cell-Based Screen
# Format: functional
# Set-up: scale not given: in the data most compounds retested in dose-response had high values
# Settings: 5 µM
row,Structure (SMILES),Percent Effect [%]
1,Fc1ccc(NCc2ccncc2)c(OC(F)F)c1,-6.491
2,c1cc(-c2c[nH]c([C@@H]3COCCN3C3CCCCC3)n2)ccn1,-0.01712
3,Cn1c(-c2ccc(F)cc2)cn2cc(C(=O)N3CCC(N)C3)nc2c1=O (stereo unspecified),-3.321
4,C=C1C(C)(C)[C@H]2CC[C@]1(C(=O)N1CCC(Cn3cc(CO)nn3)CC1)C2,87.91
5,CN(C)C(=O)COCc1nnc2n1CCN(Cc1ccsc1)C2.O=C(O)C(F)(F)F,3.675
6,CC(=O)N1CCCCC1c1cc(C(=O)N2CCOCC2)[nH]n1 (stereo unspecified),-8.904
7,CC(C)Cc1nc(CN(C)CCOc2ccccc2F)no1,2.804
8,O=C(NCC1CCCO1)c1cc(-c2cccnc2)c2cnccc2n1 (stereo unspecified),70.74
9,CCc1nccn1CCC(=O)N1CCN(c2ccccc2C)CC1C (stereo unspecified),0.5766
10,CN(C)S(=O)(=O)c1ccc(CNC(=O)c2cn3c(n2)CNCC3)cc1,-2.346
11,CNc1cc2c(nn1)CCN(C(=O)C1CCCc3ccccc31)C2 (stereo unspecified),-4.064
12,O=C(NC[C@]1(O)CN(Cc2ccccc2F)C[C@H]1O)c1cscn1,81.64
13,CCC(=O)N1CCN(C(=O)Nc2cccc(N3CCOCC3)c2)CC1,-13.34
14,COc1cccc(Oc2nc(C)c(C(=O)O)s2)c1OC,116.8
15,O=C(Nc1ccccc1F)N(CCO)CCOCC(F)(F)F,-14.38
16,CN1CCCN(C(=O)c2nc3sccn3c2-c2ncc[nH]2)CC1,108
17,Cc1ccc2nc(C)c(C)c(C(=O)N3CCN(c4nccs4)CC3)c2c1,-13.27
18,CN1CCC(N(C)CCC(=O)N2CCC(Oc3ccc(Cl)cc3)CC2)C1 (stereo unspecified),-10.05
19,Cc1ccc(N2CC[C@@H]3[C@@H]2CCN3C(=O)c2cscn2)nn1.O=C(O)C(F)(F)F,-4.198
20,CCn1ccnc1CN(C)C1CCCN(Cc2ccccc2F)C1 (stereo unspecified),-12.96
21,CCSc1ccc(NC(=O)NC2CCc3[nH]ncc3C2)cn1 (stereo unspecified),-2.569
22,COc1cc(C)nc(N2CCN(C(=O)c3ccn(C)c(=O)c3)CC2)n1,111.9

row,Structure (SMILES),Percent Effect [%]
1,CCCNC(=O)COc1cccc(-c2nc(C(C)C)no2)c1,120.4
2,COCC1(C(=O)N2CCC(c3nccn3CC3CC3)CC2)CCC1,2.579
3,Cc1ccc(C(=O)N2C[C@H](NS(C)(=O)=O)[C@@H](C(C)C)C2)cc1F,7.707
4,Cc1cccc(CN2CCc3c(nc(N4CCCCC4C)[nH]c3=O)C2)n1 (stereo unspecified),-2.625
5,Cc1ccc(CN(C)C(=O)NCC(=O)NC(C)(C)C)s1,-5.904
6,CN(C)Cc1nnc2n1CCCN(C(=O)c1c[nH]cn1)C2,-1.146
7,COc1cc(C)nc(N2CCN(C(=O)c3ccccc3C)CC2)n1,2.606
8,CSC(C)C(=O)N1CCCN(Cc2cscn2)CC1 (stereo unspecified),-14.88
9,CN1CCN(Cc2ccccc2CNC(=O)c2ccc(Br)cc2F)CC1,7.367
10,CN(C)C(=O)c1n[nH]c2c1CN(Cc1ccccn1)CC2.O=C(O)C(F)(F)F,-21.72
11,O=C(NCc1cnc2n1CCN(Cc1nccs1)CC2)C1CCC1.O=C(O)C(F)(F)F,95.25
12,O=C(NCc1ccccc1F)NC1CCCN(c2ncccn2)C1 (stereo unspecified),7.135
13,Cc1ccc(C)c(-n2nnnc2SCN2CCCCC2=O)c1,-6.055
14,O=C(NCc1ccccc1)C1CN(c2ccccn2)CCO1 (stereo unspecified),195.5
15,N#CCc1ccc(OCC(=O)N2CCCC(n3cccn3)C2)cc1 (stereo unspecified),-0.2298
16,CNC(=O)CN(C)C1CCN(c2ccc(Cl)cc2)CC1,12.22
17,Cc1cnc(N2CC[C@@]3(O)CCCC[C@H]3C2)nc1-c1ccnn1C,-8.985
18,CSc1ccc2c(C)cc(N[C@@H](C)CO)nc2c1,-9.02
19,O=C(O)[C@@H]1CCN(C(=O)c2ccccn2)[C@@H]1c1ccc(F)cc1,129.5
20,OCC1(O)CCN(Cc2noc(-c3ccccc3)n2)CC1,112.4
21,CN(CCC(=O)NC1CC1)Cc1ccc(Cl)s1,-12.79
22,Cc1nn(C)c2nc(N(Cc3cnn(C)c3)C3CCCCC3)sc12,-14.1

row,Structure (SMILES),Percent Effect [%]
1,CCOCC1CN(C(=O)Cc2cccs2)Cc2ccnn2C1 (stereo unspecified),-16.86
2,Cn1cc(CNC2CCc3c(ccc(=O)n3Cc3cccnc3)C2)cn1.O=C(O)C(F)(F)F.O=C(O)C(F)(F)F (stereo unspecified),105.5
3,COc1cc(CNC(=O)CNc2cc(Cl)ccc2OC)ccn1,-1.117
4,CCS(=O)(=O)N1CCCC2(COCCN(c3cnccn3)C2)C1.O=C(O)C(F)(F)F (stereo unspecified),-1.156
5,Cc1c(NCC(C)(C)C)cccc1C(=O)N(C)Cc1ncnn1C,4.357
6,CCOCc1cccc(S(=O)(=O)N2CCSCC2)c1,5.017
7,O[C@H]1COCCN(Cc2cccc(C(F)(F)F)c2)C1,1.348
8,C=Cc1ccc(CN2CCCC3(CNC(=O)c4ccccc4O3)C2)cc1 (stereo unspecified),88.72
9,CN(Cc1ccc2c(c1)OCO2)Cc1nc2c(cnn2C)c(=O)[nH]1,5.823
10,COc1cccc(-c2n[nH]c3c2CN(C(=O)c2ccncc2)CC3)c1,-11.9
11,CC(C)n1[nH]c(=O)c2c1NC(=O)CC2c1cccnc1 (stereo unspecified),10.81
12,CCCn1cnnc1CN(C)C(=O)C1CCC(=O)N(C2CCCC2)C1 (stereo unspecified),-9.656
13,Cc1ccccc1CCCN1C(=O)CC2(CCSC2)C1=O (stereo unspecified),0.3605
14,CC(C)(C)C(=O)N1C[C@@H](F)[C@@H](OCc2nc3ncccc3[nH]2)C1,-11.47
15,Cn1cnc2c(-c3cccnc3)nc(C3CCN(S(C)(=O)=O)CC3)cc21,-22.74
16,O=C(c1ccccc1-n1cccn1)N1CCC(Nc2cccnn2)CC1,157.4
17,O=C(NC1CCS(=O)(=O)C1)N1CCN(c2cnccn2)CC1 (stereo unspecified),3.203
18,COc1cccc(-c2ncc(CN3C[C@@H]4CC[C@H](C3)N(C)C4=O)s2)c1,4.635
19,CC(C)Nc1ccc(-c2ccnc3c2ccn3C)nn1,-2.658
20,CC(C)SCC(=O)N1Cc2cnc(-c3ccccc3)nc2C1,3.989
21,CC(C)[C@@H]1CN(C(=O)c2ccsc2)C[C@H]1C(=O)O,124.9
22,CNc1ccnc(N2CCCC(C(=O)c3ccccn3)C2)n1 (stereo unspecified),-24.75
